Results filed as inconclusive are left out. Where a call stands in place of a potency, no number is given. Values without a mark were called inactive. Active and inactive are the calls of the source. Calls follow the shape of the dose curve; as a rule, active = well fitted inhibition curve with a large enough effect; inconclusive = small, poorly fitted or top-dose-only effect; inactive = flat fitted curve, though single readings scatter.
Target: Calcium and integrin-binding protein 1 (Homo sapiens) (UniProt Q99828)
Test: Primary qHTS for Identification of Calcium Integrin Binding Protein 1 (CIB1) Competitor (AID 1508620); also: top concentration of the series differs between compounds
In short: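 Fluorescence polarization competition: GST-tagged CIB1 (1 uM final) preincubated with compound 15 min at room temperature, then FITC-labelled alphaIIb peptide (100 nM final) added. After 15 min at room temperature, polarization read at Ex 480/Em 540.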

Sequence of Calcium and integrin-binding protein 1 (Homo sapiens) (Q99828 whole entry, looked up): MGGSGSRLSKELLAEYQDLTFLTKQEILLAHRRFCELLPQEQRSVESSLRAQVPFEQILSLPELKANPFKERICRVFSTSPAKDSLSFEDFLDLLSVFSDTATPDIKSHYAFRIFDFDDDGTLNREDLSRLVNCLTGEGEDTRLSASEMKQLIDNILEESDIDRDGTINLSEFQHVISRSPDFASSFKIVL

| Structure (SMILES) | Potency | activity change, negative = inhibition |
| --- | --- | --- |
| CC1=CC2/C=C(\C)CCC(O)C/C=C/C(=O)OC23C(=O)NC(CC(C)C)C3C1C (stereo unspecified) | inactive | – |
| NC(N)=NC(=O)c1cnn(-c2cccc3ncccc23)c1C1CC1 | inactive | – |
| C/C(=C/C=C\C=C\Cc1cnco1)[C@@H](O)C(C)(C)C(N)=O | inactive | – |
| C[C@@H]1C[C@H](C)CN(CCC(=O)Nc2ccc(Br)cc2)C1 | inactive | – |
| CC(=O)Nc1cccc(Nc2ncnc(N3CCC(OCc4ccc(OC(F)(F)F)cc4)CC3)n2)c1C | inactive | – |
| CCC/C=C/c1cc2c(C=O)c(O)c(CC=C(C)C)cc2o1 | inactive | – |
| COC1=CC(=O)C[C@@H](C)[C@@]12Oc1c(Cl)c(OC)cc(OC)c1C2=O | inactive | – |
| C[C@]12CC[C@@H]3c4ccc(O)c(O)c4CC[C@H]3[C@@H]1CCC2=O | inactive | – |
| CC(C)CCCCC(=O)N[C@@H](CO)C(=O)N[C@@H](CC(C)C)C(=O)[C@@]1(CO)CO1 | inactive | – |
| COc1ccc2nccc(C(=O)CC[C@@H]3CCN(CC#Cc4cc(F)cc(F)c4F)C[C@@H]3C(=O)O)c2c1 | inactive | – |
| CC(=O)NC(C)c1cnc(-c2cnc(Oc3ccc(OC(C)C)cc3)s2)s1 (stereo unspecified) | inactive | – |
| CCCn1cc2c(nc(NC(=O)Nc3ccc(OC)cc3)n3nc(-c4ccco4)nc23)n1 | inactive | – |
| COc1ccc([C@H]2OC[C@H]3O[C@@H](O[C@H]4[C@@H]2NC[C@@H]4O)[C@H](O)[C@H]3O)cc1 | inactive | – |
| O=C(Nc1ccccc1)c1ccc(Nc2nnc(-c3ccc(O)cc3)c3ccccc23)cc1 | inactive | – |
| Cc1cccc(-c2[nH]ncc2-c2ccc(F)c(-c3cnn(CCO)c3)c2)n1 | inactive | – |
| O=C(c1ccccn1)N(Cc1cccs1)C1(C(=O)NC2CCCCC2)CCCCC1 | inactive | – |

| Structure (SMILES) | Potency | activity change, negative = inhibition |
| --- | --- | --- |
| O=C(Nc1ccc(Cl)cc1)C1CCCN(C(=O)c2cccc(-c3ccco3)c2)C1 (stereo unspecified) | inactive | – |
| C=CC(=O)N1CCCN(c2cc(NCCC(=O)O)nc(-c3ccccn3)n2)CC1 | inactive | – |
| Cc1ccc(S(=O)(=O)N2CCC[C@H]2c2ccc(F)cc2)cc1 | inactive | – |
| Cc1cc(Nc2nc(-c3ccccc3)nc3ccccc23)n[nH]1 | inactive | – |
| COC1CC(O[C@H]2CC[C@]3(C)C4CC[C@]5(C)C(C6=CC(=O)OC6)=CCC56OC46CC[C@@H]3C2)OC(C)C1O[C@@H]1O[C@H](CO[C@@H]2O[C@H](CO)[C@@H](O)[C@H](O)[C@H]2O)[C@@H](O)[C@H](O)[C@H]1O (stereo partly specified) | inactive | – |
| Cc1cc(-c2nc(-c3ccc(OC(F)(F)F)cc3)no2)nn1Cc1ccnc(N2CCN(C3CC3)CC2)c1 | inactive | – |
| CC(=O)OC(C)(C)/C=C/C(=O)C(C)(O)C1C(O)CC2(C)C3CC=C(C(C)(C)C(=O)O)C(CC(=O)O)C3(C)C(=O)CC12C (stereo unspecified) | inactive | – |
| O=C(NC[C@H]1CN(c2ccc(N3CCOCC3=O)cc2)C(=O)O1)c1ccc(Cl)s1 | inactive | – |
| COc1ccccc1OCCN1CC(COc2cccc3[nH]c4ccccc4c23)OCC1=O (stereo unspecified) | inactive | – |
| CC(=O)NC(C(=O)O[C@H]1CCC(C)(C)[C@@H]2CC=C3C(=O)OCC3(O)[C@@]12C)C(C)C (stereo partly specified) | inactive | – |
| C=C(C=O)[C@]1(O)C[C@@]2(C)C(=CC1=O)C=C[C@H](OC(=O)/C=C/C=C/[C@H](C)CC)[C@@H]2C | inactive | – |
| C[C@H]1CO[C@@H]2Cn3cc(C(=O)NCc4ccc(F)cc4F)c(=O)c(O)c3C(=O)N12 | inactive | – |
| CCC(C)(OC(C)=O)C(=O)O[C@H]1[C@H](OC(C)=O)[C@]2(CO)[C@H](O)[C@H](O)[C@]3(C)C(=CCC4[C@@]5(C)CC[C@H](O[C@@H]6O[C@H](C(=O)O)[C@@H](O)[C@H](O[C@@H]7OC[C@H](O)[C@H](O[C@@H]8OC[C@H](O)[C@H](O)[C@H]8O)[C@H]7O)[C@H]6O[C@@H]6O[C@H](CO)[C@@H](O)[C@H](O)[C@H]6O)C(C)(C)C5CC[C@]43C)[C@@H]2CC1(C)C (stereo partly specified) | – | 5.33% [at 12.4 µM] |
| CCCC(=O)C1(c2ccccc2)CCN(C(=O)[C@@H](Cc2ccc(OC)cc2)NC(=O)[C@@H](N)Cc2cncn2C)CC1 | inactive | – |
| CN(C)CCC(CSc1ccccc1)Nc1ccc(S(=O)(=O)NC(=O)c2ccc(N3CCN(Cc4ccccc4-c4ccc(Cl)cc4)CC3)cc2)cc1[N+](=O)[O-] (stereo unspecified) | inactive | – |
